Read-out in test [1]: Tumor necrosis factor receptor superfamily member 6 (Homo sapiens) (UniProt P25445)
Kind of test: LTEA_HepaRG_FAS: Life Technologies and Expression Analysis (LTEA) Assay for Fas cell surface death receptor (FAS) using HepaRG (AID 2283447). The following applies: mRNA level, 48 h; actives raise or lower the signal. In short, it runs like this: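 FAS transcript level was measured by TaqMan qRT-PCR against three housekeeping genes after 48 h chemical exposure. Cells were HepaRG, 0.5% DMSO vehicle, with a top concentration of 100 uM and half-log dilutions over eight points, in duplicate.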

Read-out in test [2]: Fatty acid synthase (Homo sapiens) (UniProt P49327)
Kind of test: LTEA_HepaRG_FASN: Life Technologies and Expression Analysis (LTEA) Assay for Fatty Acid Synthase (FASN) using HepaRG (AID 2283448).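 On AC50: differentiated human HepaRG liver cells in serum-free induction medium.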 The note with it: mRNA level, 48 h; actives raise or lower the signal. In short, it runs like this: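 HepaRG, 48 h exposure, 8-pt half-log series top 100 uM, 0.5% DMSO vehicle, duplicates. Readout: FASN transcript by Fluidigm qRT-PCR; housekeeping-normalized; bidirectional curve fit vs DMSO baseline.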

Read-out in test [3]: Cyclin D2 (CCND2), CCND2 (gene 894)
Kind of test: LTEA_HepaRG_CCND2: Life Technologies and Expression Analysis (LTEA) Assay for Cyclin D2 (CCND2) using HepaRG (AID 2283449). The following applies: mRNA level, 48 h; actives raise or lower the signal. In short, it runs like this: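 CCND2 transcript levels, quantified by qRT-PCR and normalised to three housekeeping genes, were fitted bidirectionally against 0.5% DMSO. HepaRG cultures were dosed 48 h in duplicate with an 8-point half-log series up to 100 uM.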

Read-out in test [4]: Cyclin Dependent Kinase Inhibitor 1A (CDKN1A), CDKN1A (gene 1026)
Kind of test: LTEA_HepaRG_CDKN1A: Life Technologies and Expression Analysis (LTEA) Assay for Cyclin Dependent Kinase Inhibitor 1A (CDKN1A) using HepaRG (AID 2283450). The note with it: mRNA level, 48 h; actives raise or lower the signal. The method, boiled down: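 HepaRG, 48 h dosing, 8-pt half-log series from 100 uM top, 0.5% DMSO vehicle, duplicates. Readout: TaqMan qRT-PCR of CDKN1A transcript, housekeeping-normalized (ACTB, GAPDH, POLR2A). Up/down curve fit relative to DMSO.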

Read-out in test [5]: Cyclin D1 (CCND1), CCND1 (gene 595)
Kind of test: LTEA_HepaRG_CCND1: Life Technologies and Expression Analysis (LTEA) Assay for Cyclin D1 (CCND1) using HepaRG (AID 2283451).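 On AC50: differentiated human HepaRG liver cells in serum-free induction medium.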 The note with it: mRNA level, 48 h; actives raise or lower the signal. In short, it runs like this:
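qRT-PCR (Fluidigm 96.96 array) read-out of transcript level, housekeeping-normalized (ACTB/GAPDH/POLR2A). HepaRG cells, 48 h chemical exposure, 8-point half-log series from 100 uM, 0.5% DMSO vehicle; gain or loss relative to DMSO baseline.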

Read-out in test [6]: catalase (CAT), CAT (gene 847)
Kind of test: LTEA_HepaRG_CAT: Life Technologies and Expression Analysis (LTEA) Assay for catalase (CAT) using HepaRG (AID 2283452). The note with it: mRNA level, 48 h; actives raise or lower the signal. The method, boiled down:
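Expression of CAT was quantified by TaqMan qRT-PCR with ACTB/GAPDH/POLR2A normalization after 48 h chemical exposure of HepaRG. Eight-point half-log series, top 100 uM, in 0.5% DMSO; gain or loss fitted against vehicle.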

Read-out in test [7]: flavin-containing dimethylaniline monooxygenases 3 (FMO3), FMO3 (gene 2328)
As to the kind of experiment: LTEA_HepaRG_FMO3: Life Technologies and Expression Analysis (LTEA) Assay for flavin-containing dimethylaniline monooxygenases 3 (FMO3) using HepaRG (AID 2283453).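 On AC50: differentiated human HepaRG liver cells in serum-free induction medium.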 The following applies: mRNA level, 48 h; actives raise or lower the signal. The method, boiled down: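 Eight-point concentration-response in serum-free HepaRG cultures (top 100 uM, 0.5% DMSO, 48 h). Read-out: FMO3 mRNA level normalized to three endogenous control genes, fitted bidirectionally versus vehicle.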

Read-out in test [8]: Cytochrome P450 (CYP1A1), CYP1A1 (gene 1543)
Kind of test: LTEA_HepaRG_CYP1A1: Life Technologies and Expression Analysis (LTEA) Assay for Cytochrome P450 (CYP1A1) using HepaRG (AID 2283454). The note with it: mRNA level, 48 h; actives raise or lower the signal. In short, it runs like this: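 qRT-PCR read-out: CYP1A1 transcript normalized to three housekeeping genes, fitted bidirectionally against 0.5% DMSO vehicle baseline. Human HepaRG cells, 48 h chemical exposure, 8-point half-log series topping at 100 uM.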

Read-out in test [9]: CFLAR gene, CFLAR (gene 8837)
Kind of test: LTEA_HepaRG_CFLAR: Life Technologies and Expression Analysis (LTEA) Assay for CFLAR gene using HepaRG (AID 2283455). The note with it: mRNA level, 48 h; actives raise or lower the signal. In short, it runs like this:
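Transcript level by qRT-PCR (normalized to ACTB, GAPDH and POLR2A) after 48 h chemical exposure of HepaRG cells, top concentration 100 uM with half-log steps, 0.5% DMSO vehicle, duplicates; fitted bidirectionally against DMSO baseline.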

Read-out in test [10]: Forkhead box O1 (FOXO1), FOXO1 (gene 2308)
Kind of test: LTEA_HepaRG_FOXO1: Life Technologies and Expression Analysis (LTEA) Assay for Forkhead box O1 (FOXO1) using HepaRG (AID 2283456). The note with it: mRNA level, 48 h; actives raise or lower the signal. The method, boiled down:
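FOXO1 transcript quantified by qRT-PCR after 48 h chemical exposure (top 100 uM, half-log steps, 0.5% DMSO) of HepaRG cells, housekeeping-normalized (ACTB/GAPDH/POLR2A). Changes fitted in both directions relative to vehicle.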

Read-out in test [11]: growth arrest and DNA damage 45 (GADD45A), GADD45A (gene 1647)
Kind of test: LTEA_HepaRG_GADD45A: Life Technologies and Expression Analysis (LTEA) Assay for growth arrest and DNA damage 45 (GADD45A) using HepaRG (AID 2283458). The note with it: mRNA level, 48 h; actives raise or lower the signal. The method, boiled down:
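HepaRG, 48 h exposure, 8 conc. (top 100 uM, half-log steps), 0.5% DMSO vehicle, duplicates. Read-out: qRT-PCR mRNA level, housekeeping-normalized (ACTB/GAPDH/POLR2A). Curves fit bidirectionally vs DMSO baseline.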

Read-out in test [12]: Forkhead box O3 (FOXO3), FOXO3 (gene 2309)
Kind of test: LTEA_HepaRG_FOXO3: Life Technologies and Expression Analysis (LTEA) Assay for Forkhead box O3 (FOXO3) using HepaRG (AID 2283459). The following applies: mRNA level, 48 h; actives raise or lower the signal. In short, it runs like this: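 FOXO3 transcript measured by qRT-PCR (normalized to ACTB, GAPDH, POLR2A) after 48 h exposure of HepaRG cells in serum-free induction medium. Duplicates, eight half-log concentrations up to 100 uM, 0.5% DMSO; gain or loss fitted against DMSO.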

Read-out in test [13]: ABC Transporter (ABCC3), ABCC3 (gene 8714)
Kind of test: LTEA_HepaRG_ABCC3: Life Technologies and Expression Analysis (LTEA) Assay for ABC Transporter (ABCC3) using HepaRG (AID 2283462). The following applies: mRNA level, 48 h; actives raise or lower the signal. In short, it runs like this:
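qRT-PCR read-out of ABCC3 transcript, normalized to three housekeeping genes (ACTB, GAPDH, POLR2A), after 48 h chemical exposure of human HepaRG cells. Eight half-log concentrations, highest 100 uM, in 0.5% DMSO; gain or loss fitted relative to DMSO baseline.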

Read-out in test [14]: ABC Transporter (ABCB11), ABCB11 (gene 8647)
As to the kind of experiment: LTEA_HepaRG_ABCB11: Life Technologies and Expression Analysis (LTEA) Assay for ABC Transporter (ABCB11) using HepaRG (AID 2283463). The note with it: mRNA level, 48 h; actives raise or lower the signal. In short, it runs like this: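 ABCB11 transcript levels quantified by TaqMan qRT-PCR against three housekeeping genes after 48 h chemical exposure of HepaRG cultures. Concentrations up to 100 uM in half-log steps, 0.5% DMSO vehicle; both induction and suppression scored.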

Read-out in test [15]: ABC Transporter (ABCC2), ABCC2 (gene 1244)
Kind of test: LTEA_HepaRG_ABCC2: Life Technologies and Expression Analysis (LTEA) Assay for ABC Transporter (ABCC2) using HepaRG (AID 2283464). The following applies: mRNA level, 48 h; actives raise or lower the signal. In short, it runs like this: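 qRT-PCR (TaqMan, Fluidigm array) read-out of ABCC2 mRNA, normalized to three housekeeping genes. Differentiated HepaRG cells were treated 48 h in serum-free induction medium with 8-point half-log series from 100 uM in 0.5% DMSO; curves fitted bidirectionally relative to DMSO.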

Test [16] in a line: CEETOX_H295R_ESTRADIOL: CeeTox H295R High-throughput Steroidogenesis Assay for Estradiol (AID 2283440).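 Further: estradiol secreted into medium quantified by LC-MS/MS after dansyl derivatisation.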 The following applies: actives raise or lower the signal. In short, it runs like this: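 H295R, 48 h forskolin (10 uM) prestim → 48 h compound, 0.1% DMSO final. Estradiol in medium: MTBE extraction, dansyl chloride derivatization, LC-MS/MS. Fit bidirectional vs DMSO baseline; MTT viability in same wells.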

A short description of test [17]: CEETOX_H295R_PROG: CeeTox H295R High-throughput Steroidogenesis Assay for Progesterone (PROG) (AID 2283442). The note with it: actives raise or lower the signal. In short, it runs like this: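 Progesterone read-out: HPLC-MS/MS on MTBE extracts of conditioned medium after 48 h chemical exposure of forskolin-primed (10 uM, 48 h) H295R cells. Gain or loss of signal was fitted relative to DMSO baseline.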

Test [18] can be described thus: CEETOX_H295R_TESTO: CeeTox H295R High-throughput Steroidogenesis Assay for Testosterone (TESTO) (AID 2283457). The following applies: actives raise or lower the signal. In short, it runs like this: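 Readout: testosterone quantified by HPLC-MS/MS (C18, ESI positive) after MTBE liquid-liquid extraction of culture medium. Cells were H295R, 48 h chemical exposure per OECD 456 with modifications. Gain or loss of signal fitted relative to DMSO.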

Some structures have more than one record in an assay (separate samples or runs), and their calls can disagree. The source made the active and inactive calls. How the source made its calls: active means hit-call score of the fitted dose curve at least 0.9, where 1 is the maximum; inactive means score below 0.9.

Chain of Fatty acid synthase (Homo sapiens) (P49327 whole entry, looked up): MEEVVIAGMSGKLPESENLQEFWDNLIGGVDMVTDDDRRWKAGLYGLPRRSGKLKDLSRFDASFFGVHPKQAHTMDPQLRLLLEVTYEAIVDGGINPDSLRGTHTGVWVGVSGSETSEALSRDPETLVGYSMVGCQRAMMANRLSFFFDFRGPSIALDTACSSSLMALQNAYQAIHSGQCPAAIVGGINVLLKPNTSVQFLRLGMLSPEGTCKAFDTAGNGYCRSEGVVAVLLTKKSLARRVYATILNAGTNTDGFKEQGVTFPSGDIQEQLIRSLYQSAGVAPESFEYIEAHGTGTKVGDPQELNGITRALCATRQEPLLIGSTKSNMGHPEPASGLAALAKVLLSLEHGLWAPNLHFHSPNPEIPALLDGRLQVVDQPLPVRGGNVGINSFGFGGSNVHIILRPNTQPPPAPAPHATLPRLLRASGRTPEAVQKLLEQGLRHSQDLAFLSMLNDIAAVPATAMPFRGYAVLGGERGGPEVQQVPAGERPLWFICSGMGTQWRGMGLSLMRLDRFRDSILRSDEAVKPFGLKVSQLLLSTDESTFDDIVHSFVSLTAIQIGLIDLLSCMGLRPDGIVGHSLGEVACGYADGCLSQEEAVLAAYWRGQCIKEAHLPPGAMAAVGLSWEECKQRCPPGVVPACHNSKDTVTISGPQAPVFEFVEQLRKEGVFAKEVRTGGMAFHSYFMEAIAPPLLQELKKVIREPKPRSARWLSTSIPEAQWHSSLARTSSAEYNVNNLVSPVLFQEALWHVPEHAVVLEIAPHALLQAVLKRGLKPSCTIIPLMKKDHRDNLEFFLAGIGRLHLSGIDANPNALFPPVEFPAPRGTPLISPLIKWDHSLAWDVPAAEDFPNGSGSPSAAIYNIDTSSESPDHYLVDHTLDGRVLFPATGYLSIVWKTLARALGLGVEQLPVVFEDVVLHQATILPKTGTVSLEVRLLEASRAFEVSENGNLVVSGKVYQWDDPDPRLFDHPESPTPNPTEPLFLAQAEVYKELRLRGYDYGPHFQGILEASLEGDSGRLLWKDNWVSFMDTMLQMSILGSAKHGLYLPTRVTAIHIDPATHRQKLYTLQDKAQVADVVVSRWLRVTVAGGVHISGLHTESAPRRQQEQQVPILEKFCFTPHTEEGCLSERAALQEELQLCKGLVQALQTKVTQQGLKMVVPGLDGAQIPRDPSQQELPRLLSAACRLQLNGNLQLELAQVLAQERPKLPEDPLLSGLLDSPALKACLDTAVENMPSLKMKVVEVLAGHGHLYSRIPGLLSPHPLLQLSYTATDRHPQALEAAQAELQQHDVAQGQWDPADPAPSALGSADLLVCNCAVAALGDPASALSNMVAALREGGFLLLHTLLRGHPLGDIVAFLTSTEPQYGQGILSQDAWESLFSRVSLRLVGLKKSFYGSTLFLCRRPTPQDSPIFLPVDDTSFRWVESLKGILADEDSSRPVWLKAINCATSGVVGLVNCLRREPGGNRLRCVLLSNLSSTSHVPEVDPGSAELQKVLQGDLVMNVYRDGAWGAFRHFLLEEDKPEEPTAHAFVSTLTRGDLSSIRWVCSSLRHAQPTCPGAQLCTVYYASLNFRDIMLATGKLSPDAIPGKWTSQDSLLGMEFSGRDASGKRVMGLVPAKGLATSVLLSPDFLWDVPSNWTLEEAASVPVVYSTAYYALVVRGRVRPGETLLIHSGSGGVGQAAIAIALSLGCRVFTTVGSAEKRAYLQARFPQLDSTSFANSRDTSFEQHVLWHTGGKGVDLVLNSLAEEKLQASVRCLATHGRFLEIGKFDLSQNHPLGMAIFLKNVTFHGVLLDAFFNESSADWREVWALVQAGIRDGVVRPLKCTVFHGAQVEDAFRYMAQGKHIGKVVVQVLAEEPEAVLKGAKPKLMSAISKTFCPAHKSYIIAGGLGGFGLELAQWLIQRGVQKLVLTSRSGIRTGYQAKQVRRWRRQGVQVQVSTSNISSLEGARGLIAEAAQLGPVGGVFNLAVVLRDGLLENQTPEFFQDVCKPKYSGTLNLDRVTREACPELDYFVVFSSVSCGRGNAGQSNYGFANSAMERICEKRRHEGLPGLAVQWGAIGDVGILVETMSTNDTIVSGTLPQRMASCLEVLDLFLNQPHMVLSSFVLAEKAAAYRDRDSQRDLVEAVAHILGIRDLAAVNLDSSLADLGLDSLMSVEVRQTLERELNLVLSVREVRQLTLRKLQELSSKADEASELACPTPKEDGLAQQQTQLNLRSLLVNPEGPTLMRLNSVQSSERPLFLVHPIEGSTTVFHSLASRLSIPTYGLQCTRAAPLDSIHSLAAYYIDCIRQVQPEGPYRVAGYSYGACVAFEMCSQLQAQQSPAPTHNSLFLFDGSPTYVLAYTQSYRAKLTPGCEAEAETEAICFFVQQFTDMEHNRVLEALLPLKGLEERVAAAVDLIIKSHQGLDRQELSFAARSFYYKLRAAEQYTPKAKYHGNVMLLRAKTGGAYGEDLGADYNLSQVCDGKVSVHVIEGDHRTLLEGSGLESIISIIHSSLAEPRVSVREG

Consider `O=C(O)c1nc(Cl)ccc1Cl`, for which the compound was classed as inactive in [1], in test [2], in test [3], in [4], in test [5] and in test [6]. Besides, the compound was classed as inactive in test [7], in [8], in test [9], in [10], in [11] and in test [12]. In addition, the compound was classed as inactive in test [13], in [14] and in test [15]. In [8], the AC50 (as a rule, the midpoint of the concentration-response curve, whichever way the signal moves) is 50 µM (active).
For the compound `CC1=C(C(=O)Nc2ccccc2)SCCO1`, the AC50 in [16] was 21.2 µM (active); in test [2] it was 30.8 µM (active); in test [5] it was 50 µM (active); in test [6], 12.8 µM (active); in [7] it was 50 µM (active); in test [8] it was 89.9 µM (active). In addition, the AC50 in test [9], in test [12] and in test [14] was 50 µM (active) in each case. The outcome in test [17], in test [1], in test [3], in test [4], in [10] and in test [18] was inactive. Further, the compound was classed as inactive in [11], in [13] and in test [15].
Take `CC(C)Oc1cc(-n2nc(C(C)(C)C)oc2=O)c(Cl)cc1Cl`: the compound was classed as inactive in test [16], in test [17], in test [1], in test [2], in test [5] and in test [9]. The compound was called inactive in test [10], in test [18], in test [11], in test [12] and in [13]. Also, the AC50 in test [4] is 84.1 µM (active); in test [6] it was 50 µM (active); in [7], 61.5 µM (active); in test [8] it was 13.2 µM (active); in test [14], 58.8 µM (active); in test [15] it was 2.52 µM (active).

The values are drawn from PubChem BioAssay (EPA / NIEHS).
